From PubChem BioAssay AID2405 (Southern Research Specialized Biocontainment Screening …, 2010)
Active and inactive are the calls of the source. How the calls were made is not given here.

assay: anti-RSV activity of probe candidates, cell-based (AID 2405); conditions: RSV cytopathic effect inhibition, HEp-2 cells, stronger effect = higher value; at 100 µM unless noted

Row | SMILES | maximum inhibition
1 | CC1CC(C)CN(C(=O)CSc2nc3ccccc3c(=O)n2-c2ccc(F)cc2)C1 (stereo not drawn) | 2.13% (inactive)
2 | COc1cccc(C(NC(=O)c2ccccc2)c2ccc3cccnc3c2O)c1 (stereo not drawn) | 3.45% [at 12.5 µM] (inactive)
3 | Brc1ccc2c(c1)CN1CCCC1=N2 | 25.2% [at 50 µM] (inactive)
4 | O=c1c2cccc(Cl)c2nc2n1CCC2 | 1.74% [at 50 µM] (inactive)
5 | Cc1cccc2c(=O)n3c(nc12)CCC3 | 1.55% [at 0.2 µM] (inactive)
6 | CCOC(=O)C1(Cc2ccccc2C(F)(F)F)CCN(C2CCN(C(C)=O)CC2)CC1 | 1.32% [at 6.25 µM] (inactive)
7 | O=C(CSc1nc2ccccc2c(=O)n1-c1ccc(Cl)cc1)Nc1ccc2c(c1)CCC2 | 11.5% [at 25 µM] (inactive)
8 | OC1c2c(F)cccc2N=C2CCCCN21 (stereo not drawn) | 1.55% [at 12.5 µM] (inactive)
9 | OC1c2cc(Br)ccc2N=C2CCCN21 (stereo not drawn) | 13.5% (inactive)
10 | O=c1c2cc(Br)ccc2nc2n1CC/C2=C/c1ccccc1 | 10.8% (inactive)
11 | CCCCN(C(=O)c1ccccc1Cl)c1nc(-c2ccc(OC)cc2)cs1 | 5.05% [at 25 µM] (inactive)
12 | COc1cccc(-n2c(SCC(=O)Nc3ccc4c(c3)CCC4)nc3ccccc3c2=O)c1 | 8.16% (inactive)
13 | C=CCN(C(=O)c1ccccc1Cl)c1nc(-c2ccc(OC)cc2)cs1 | 7.65% (inactive)
14 | CN(C)CCCNC(=S)N1CCN(c2nc(-c3ccccc3)cs2)CC1 | 5.31% [at 25 µM] (inactive)
15 | CCN(CC)CCCNC(=S)N1CCN(c2nc(-c3ccc(F)cc3)cs2)CC1 | 0.61% [at 0.2 µM] (inactive)
16 | CC1CCCC(C)N1CCCNC(=O)c1cc2c(s1)-c1ccccc1OC2 (stereo not drawn) | 0.79% [at 0.78 µM] (inactive)
17 | COc1ccc(-c2csc(N(CCCBr)C(=O)c3ccccc3Cl)n2)cc1 | 3.83% [at 50 µM] (inactive)
18 | OC1c2cc(Cl)cc(Cl)c2N=C2CCCN21 (stereo not drawn) | 4.35% (inactive)
19 | O=[N+]([O-])c1ccc2c(c1)C(O)N1CCCC1=N2 (stereo not drawn) | 2.6% [at 12.5 µM] (inactive)
20 | O=C(Nc1nc(-c2ccc(Cl)cc2)cs1)c1cccc(Cl)c1 | 6.93% [at 25 µM] (inactive)
21 | O=C(Nc1nc(-c2ccc(Cl)cc2)cs1)c1ccccc1Cl | 4.1% (inactive)
22 | COc1cccc(NC(=O)CSc2nc3ccccc3c(=O)n2-c2ccc(F)cc2)c1 | 48.3% (inactive)
23 | COc1cccc2c(=O)n(-c3ccccc3)c(SCC(=O)Nc3ccc4c(c3)CCC4)nc12 | 21.8% (inactive)
24 | COc1ccc(-c2csc(N(C)C(=O)c3ccccc3Cl)n2)cc1 | 2.66% [at 12.5 µM] (inactive)
25 | O=C(CSc1nc2ccccc2c(=O)n1-c1ccccc1)Nc1ccc2c(c1)CCC2 | 18.8% [at 12.5 µM] (inactive)
26 | COc1ccc(-c2csc(NC(=O)c3cccc(Cl)c3)n2)cc1 | 1.49% [at 25 µM] (inactive)
27 | O=c1c2cc([N+](=O)[O-])ccc2nc2n1CCC2 | 1.3% (inactive)
28 | Cc1cccc2c(=O)n(-c3ccccc3)c(SCC(=O)Nc3ccc4c(c3)CCC4)nc12 | 5.23% [at 12.5 µM] (inactive)
